The record followed here is PubChem BioAssay (NCATS).

Several values for one entry are separate records, joined by “and”; a condition that tells them apart may be missing. Equal entries are not always repeated. Inconclusive results are not listed. Some compounds were tested as several samples or in several runs, with calls that do not always agree. Activity calls are given as the source filed them. Calls follow the shape of the dose curve; as a rule, active = well fitted curve in the direction sought with a large enough effect; inconclusive = small, poorly fitted or top-dose-only effect, or another doubt; inactive = no such curve, though single readings can be large; an effect the other way counts as inactive or inconclusive. Peptide text beside a SMILES is read from it.

The target in test [1] is Cytochrome P450 3A7 (Homo sapiens) (UniProt P24462). Put plainly: Cytochrome P450 family 3 subfamily A member 7 (CYP3A7) small molecule antagonists: luciferase biochemical qHTS assay (AID 1963596). Also: % is scaled to controls: 0 for no effect and ±100 for the full control effect; nearly all actives have a fitted effect of over 40% in size. To be noted: P450-Glo CYP3A7 enzyme luminescence, 1 h; series mostly up to 57.4 µM. In a few lines:
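Compounds were screened in qHTS format for interference with CYP3A7 turnover of a proluciferin substrate. Reactions ran 1 h at room temperature after NADPH regeneration solution was added, then luciferin product was detected by luminescence.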
A general note: Quantitative high-throughput screening tests each substance at several concentrations.

Test [2] is described as follows: Viability qHTS for spleen associated tyrosine kinase inhibitor (SYKi) naive MV4-11 cells (AID 1963823). Also: nearly all actives have a fitted effect of over 40% in size. Also: potency is read from the fitted curve at half-maximal effect. The settings on record: MV4-11 AML viability, CellTiter-Glo luminescence, 72 h; series mostly up to 45 µM. In a few lines: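 qHTS, SYK inhibitor-naive MV4-11; 500 cells/well; 72 hr compound exposure, 37 C; CellTiter-Glo added, 10 min RT; luminescence read.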
Test [3] can be described thus: Viability qHTS for spleen associated tyrosine kinase inhibitor (SYKi) drug resistant MV4-11 cells (AID 1963824). Also: nearly all actives have a fitted effect of over 35% in size. Also: potency is read from the fitted curve at half-maximal effect. To be noted: SYKi-resistant MV4-11 viability, CellTiter-Glo, 72 h; series mostly up to 45 µM. In a few lines:
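SYK-inhibitor-resistant MV4-11 AML cells were seeded at 500 per well onto compound and cultured 72 hours (37 °C, 5% CO2). CellTiter-Glo was then added, and after 10 min at room temperature, luminescence gave viability.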

Test [4] can be described thus: Quantitative highthroughput screen to assess conditional lethalithy of NOMO1 cells grown in RPMI1640 with untreated serum (RPMI+s) (AID 1963876). Also: nearly all actives have a fitted effect of over 35% in size. Also: potency is read from the fitted curve at half-maximal effect.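 As to Viability: 100% = DMSO wells and 0% = empty wells without cells.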 To be noted: NOMO1 AML cells in RPMI+serum, CellTiter-Glo viability, 48 h; series mostly up to 45.8 µM. In a few lines: (§1)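 Each medium arm—HPLM with 10% dialyzed FBS, or RPMI1640 with 5 mM glucose and 10% untreated or dialyzed FBS—was screened against an 11-point, 3-fold compound titration for 48 h at 37 °C, with CellTiter-Glo luminescence as endpoint.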

A short description of test [5]: Quantitative highthroughput screen to assess conditional lethalithy of NOMO1 cells grown in RPMI1640 with dialyzed fetal bovine serum (RPMI+ds) (AID 1963877). Also: nearly all actives have a fitted effect of over 30% in size. Also: potency is read from the fitted curve at half-maximal effect.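 As to Viability: 100% = DMSO control wells and 0% = empty wells.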 The settings on record: NOMO1 in RPMI+dialyzed FBS viability, ATP luminescence, 48 h; series mostly up to 45.8 µM. Put shortly:
as §1

The nature of test [6]: Quantitative highthroughput screen to assess conditional lethalithy of NOMO1 cells grown in Human Plasma-Like Medium with dialyzed fetal bovine serum (HPLM+ds) (AID 1963878). Also: nearly all actives have a fitted effect of over 35% in size. Also: potency is read from the fitted curve at half-maximal effect.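 As to Viability: 100% = DMSO wells and 0% = empty wells on each plate.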 The settings on record: NOMO1 AML cells in HPLM+ds, CellTiter-Glo viability, 48 h; series mostly up to 45.8 µM. In a few lines:
as §1
In general terms: In ATP-based viability assays light output follows the ATP content of the culture.

Test [7] is described as follows: Quantitative highthroughput screen to assess conditional lethalithy of P12 Ichikawa cells grown in Human Plasma-Like Medium with dialyzed fetal bovine serum (HPLM+ds) (AID 1963879). Also: nearly all actives have a fitted effect of over 35% in size. Also: potency is read from the fitted curve at half-maximal effect. The settings on record: ATP luminescence, 48 h; Potency: viability; series mostly up to 45.8 µM. Put shortly:
as §1

Test [8] can be described thus: Quantitative highthroughput screen to assess conditional lethalithy of P12 Ichikawa cells grown in RPMI1640 with dialyzed fetal bovine serum (RPMI+ds) (AID 1963880). Also: nearly all actives have a fitted effect of over 35% in size. Also: potency is read from the fitted curve at half-maximal effect.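 As to Viability: 100% = DMSO wells and 0% = empty wells on each plate.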 To be noted: ATP luminescence, 48 h; Potency: P12-Ichikawa viability; series mostly up to 45.8 µM. Put shortly: as §1
Test [9] in a line: Quantitative highthroughput screen to assess conditional lethalithy of P12 Ichikawa cells grown in RPMI1640 with untreated serum (RPMI+s) (AID 1963881). Also: nearly all actives have a fitted effect of over 35% in size. Also: potency is read from the fitted curve at half-maximal effect.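 As to Viability: 100% = DMSO wells and 0% = empty wells without cells.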 To be noted: ATP luminescence, 48 h; Potency: viability; series mostly up to 45.8 µM. Put shortly:
as §1

Test [10] is described as follows: Quantitative highthroughput screen to assess conditional lethalithy of SEM cells grown in Human Plasma-Like Medium with dialyzed fetal bovine serum (HPLM+ds) (AID 1963882). Also: nearly all actives have a fitted effect of over 35% in size. Also: potency is read from the fitted curve at half-maximal effect. The settings on record: SEM B-ALL cells in HPLM+ds, CellTiter-Glo viability, 48 h; series mostly up to 45.8 µM. Put shortly: as §1
Test [11] can be described thus: Quantitative highthroughput screen to assess conditional lethalithy of SEM cells grown in RPMI1640 with dialyzed fetal bovine serum (RPMI+ds) (AID 1963884). Also: nearly all actives have a fitted effect of over 35% in size. Also: potency is read from the fitted curve at half-maximal effect.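 As to Viability: 100% = DMSO control wells and 0% = empty wells without cells.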 The settings on record: SEM B-ALL cells, RPMI+dialyzed FBS, CellTiter-Glo viability, 48 h; series mostly up to 45.8 µM. In a few lines: as §1
Test [12] in a line: Cellular viability qHTS for adrenocortical cancer (ACC) cell line SW-13 (AID 1963989). Also: nearly all actives have a fitted effect of over 65% in size. Also: potency is read from the fitted curve at half-maximal effect.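 As to activity (max response): cells grown in serum-free medium with ITS supplement; % is scaled to controls: 0 for no effect and ±100 for the full control effect.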 To be noted: SW-13 ACC cells viability, CellTiter-Glo, 48 h; activity (max response): stronger effect = lower value. Put shortly:
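SW-13 cells in ITS-supplemented serum-free DMEM were plated overnight, then exposed for 48 h at 37C to compound titrations (up to 46 uM final). Viability was read by CellTiter-Glo luminescence; four-parameter logistic fits gave IC50 and efficacy.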

Test [13] can be described thus: Cellular viability qHTS for adrenocortical cancer (ACC) cell line NCI-H295R (AID 1963990). Also: nearly all actives have a fitted effect of over 60% in size. Also: potency is read from the fitted curve at half-maximal effect. The settings on record: CellTiter-Glo ATP luminescence, 48 h; series mostly up to 46.1 µM. In a few lines:
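Luminescent ATP read-out (CellTiter-Glo, 20 min RT) after 48 h drug exposure of NCI-H295R cells; a titration up to 46 uM final. Data normalized to doxorubicin (100% inhibition) and DMSO (0%); 4-parameter fit gives IC50, max response.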

The nature of test [14]: Quantitative highthroughput screen to assess conditional lethalithy of SEM cells grown in RPMI1640 with unreated serum (RPMI+s) (AID 1963883). Also: nearly all actives have a fitted effect of over 35% in size. Also: potency is read from the fitted curve at half-maximal effect.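 As to Viability: 100% = DMSO wells and 0% = empty wells without cells.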 To be noted: SEM B-ALL cells, CellTiter-Glo viability, 48 h; series mostly up to 45.8 µM. In a few lines: as §1

Sequence of Cytochrome P450 3A7 (Homo sapiens) (P24462 whole entry, looked up): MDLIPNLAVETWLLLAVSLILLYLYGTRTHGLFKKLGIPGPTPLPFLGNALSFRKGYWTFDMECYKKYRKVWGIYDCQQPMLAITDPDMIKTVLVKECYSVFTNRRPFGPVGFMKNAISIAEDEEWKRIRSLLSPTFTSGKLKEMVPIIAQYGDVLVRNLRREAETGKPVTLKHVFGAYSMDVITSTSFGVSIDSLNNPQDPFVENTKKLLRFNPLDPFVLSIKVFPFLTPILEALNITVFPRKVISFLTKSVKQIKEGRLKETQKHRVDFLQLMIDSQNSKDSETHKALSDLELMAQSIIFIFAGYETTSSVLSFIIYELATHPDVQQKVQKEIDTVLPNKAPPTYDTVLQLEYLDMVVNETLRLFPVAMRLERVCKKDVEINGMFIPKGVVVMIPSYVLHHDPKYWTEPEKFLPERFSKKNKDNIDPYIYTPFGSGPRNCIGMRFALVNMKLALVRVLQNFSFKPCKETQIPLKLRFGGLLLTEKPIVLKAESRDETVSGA

As for `CC(C)Cn1cnc2c(N)nc3ccccc3c21`, the Potency result in test [1], in test [2], in [3], in [4], in test [5] and in [6] was “inactive” each time. The Potency result in test [7], in [8], in test [9], in test [10], in test [11] and in test [13] was “inactive” each time. Besides, in test [12], the activity (max response) is 0.433% (inactive) and -11.1% (inactive).

For the molecule `COc1ccc(C2(C#N)CCC(C(=O)O)CC2)cc1OC1CCCC1` (stereo not given), the Potency entry in [1], in [2], in test [3], in [4], in test [5] and in test [6] was “inactive” each time. The Potency entry in [7], in test [8], in [10], in [14] and in test [13] was “inactive” in each case. In addition, the activity (max response) in [12] was 2.89% (inactive).

As to `COC[C@H](NC(=O)c1cnc(C)s1)C(=O)N[C@@H](COC)C(=O)N[C@@H](Cc1ccccc1)C(=O)[C@@]1(C)CO1`, in test [1], the Potency entry is “inactive”. Further, the Potency was 66.1 nM (active) in test [2]; 83.3 nM (active) in [3]; 469 nM (active) in [4]; 469 nM (active) in [5]; 332 nM (active) in [6]; 235 nM (active) in test [7]. The Potency in [8] was 235 nM (active); in [9] it was 264 nM (active); in [10], 93.5 nM (active); in test [14] it was 83.3 nM (active); in test [11], 83.3 nM (active); in [12], 316 nM (active). In [13], the Potency was 282 nM (active).

As for `C[C@H]1c2cccc(O)c2C(O)=C2C(=O)[C@]3(O)C(O)=C(C(N)=O)C(=O)[C@@H](N(C)C)[C@@H]3[C@@H](O)[C@@H]21`, the Potency entry in [1], in [4], in [5], in test [6], in [7] and in test [10] was “inactive” each time. The Potency entry in [14] and in test [13] was “inactive” each time. The Potency result in [2] is “inactive and 16.6 µM (active)”; in test [3], 14800 nM (active); in test [8], 16600 nM (active); in [9], 18700 nM (active). Moreover, the activity (max response) in test [12] was -2.36% (inactive) and -5.39% (inactive).

Take `NC(=O)c1cnccn1`: the Potency result in [1], in test [2], in test [3], in test [4], in [5] and in [6] was “inactive” each time. The Potency entry in test [7], in test [8], in test [9], in test [10], in [14] and in [11] was “inactive” each time. The Potency entry in [13] was “inactive”. The activity (max response) in test [12] was 14.3% (inactive) and 8.02% (inactive).

In the case of `N[C@@H]1CONC1=O`, the Potency result in test [1], in test [2], in [3], in test [4], in test [5] and in test [6] was “inactive” each time. The Potency result in [7], in test [8], in test [9], in test [10], in test [14] and in test [11] was “inactive” in each case. Also, the Potency entry in [13] was “inactive”. Moreover, the activity (max response) in test [12] was 0.98% (inactive) and -6.89% (inactive).

Regarding `CNS(=O)(=O)CCc1ccc2[nH]cc(C3CCN(C)CC3)c2c1`, the Potency entry in test [1], in test [2], in test [3], in [4], in test [5] and in test [6] was “inactive” each time. The Potency entry in test [7], in test [8], in [9], in [10], in test [14] and in test [11] was “inactive” each time. In addition, the Potency entry in test [13] was “inactive”. For the same molecule, the activity (max response) in test [12] is -14.7% (inactive).

In the case of `Nc1ccc(S(N)(=O)=O)cc1`, the Potency entry in [1], in test [2], in test [3], in [4], in [5] and in [6] was “inactive” in each case. In addition, the Potency result in test [7], in test [8], in [9], in test [10], in [14] and in [11] was “inactive” in each case. Further, the Potency entry in test [13] is “inactive”. Also, the activity (max response) in test [12] was 16.5% (inactive) and -23.7% (inactive).

With `O=C(c1ccccc1)c1ccc2n1CCC2C(=O)O` (stereo not given), the Potency entry in test [1], in [2], in test [3], in test [4], in [5] and in [6] was “inactive” each time. In addition, in test [13], the Potency entry was “inactive”. Further, the Potency was 2350 nM (active) in test [7], 4180 nM (active) in test [8], 3720 nM (active) in test [9] and 4690 nM (active) in test [11]. Besides, the activity (max response) in test [12] was 8.29% (inactive) and -6.52% (inactive).

As for `NC(=O)OCC(COC(N)=O)c1ccccc1`, the Potency result in test [1], in test [2], in test [3], in test [4], in test [5] and in test [6] was “inactive” each time. In addition, the Potency entry in test [7], in test [8], in test [9], in [10], in [14] and in test [11] was “inactive” in each case. Also, the activity (max response) in [12] was 2.38% (inactive) and -8.33% (inactive).

Consider `NC(=O)c1cccnc1`, for which the Potency entry in [1], in test [2], in test [3], in test [4], in test [5] and in test [6] was “inactive” each time. The Potency entry in [7], in test [8], in test [9] and in test [13] was “inactive” throughout. The Potency in [10] was 16600 nM (active). In test [12], the activity (max response) was -8.19% (inactive) and 2.22% (inactive).

Turning to `O=NN(CCCl)C(=O)NC1CCCCC1`, the Potency entry in [1], in [2], in [3], in test [4], in test [5] and in [6] was “inactive” in each case. Also, the Potency result in test [7], in test [8], in test [9], in test [10], in test [14] and in [13] was “inactive” each time. Besides, in test [12], the activity (max response) is 15.5% (inactive) and -13.1% (inactive).

For `COC(=O)[C@H](Cc1ccccc1)NC(=O)[C@@H](N)CC(=O)O` (H-Asp-Phe-OMe), the Potency result in test [1], in [2], in test [3], in test [4], in test [5] and in test [6] was “inactive” throughout. Besides, the Potency entry in test [7], in test [8], in test [9], in test [10], in [14] and in [11] was “inactive” each time. In [13], the Potency entry is “inactive”. Moreover, in [12], the activity (max response) was 0.253% (inactive) and -5.37% (inactive).

`Nc1ccn([C@@H]2CS[C@H](CO)O2)c(=O)n1`: the Potency result in [1], in test [2], in [3], in test [4], in [5] and in test [6] was “inactive” in each case. Moreover, the Potency entry in [7], in [8], in test [10], in test [14], in [11] and in test [13] was “inactive” throughout. Further, in test [12], the activity (max response) is 7.41% (inactive).
